Among the data in ChEMBL document CHEMBL1961873, “Compounds: GSK PKIS; Assays: Nanosyn kinase panel” (2012) are inhibition values, retold here.

The target of experiment [1] is Serine/threonine-protein kinase 26 (Homo sapiens) (UniProt Q9P289). Particulars: at 1 µM.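 Note: mean inhibition of MST4 kinase activity, reported from the GSK PKIS inhibitor-set screening panel.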
Experiment [2] has as its target Serine/threonine-protein kinase PAK 1 (Homo sapiens) (UniProt Q13153). Particulars: at 0.1 µM.
The target is the same in experiment [3]. The settings on record: at 1 µM.
Experiment [4] has as its target Serine/threonine-protein kinase PAK 2 (Homo sapiens) (UniProt Q13177). Particulars: at 0.1 µM.
Experiment [5] shares this target. The settings on record: at 1 µM.
The target of experiment [6] is Serine/threonine-protein kinase PAK 3 (Homo sapiens) (UniProt O75914). The settings on record: at 0.1 µM.
Experiment [7] shares this target. Particulars: at 1 µM.
Experiment [8] deals with Serine/threonine-protein kinase PAK 5 (Homo sapiens) (UniProt Q9P286). The settings on record: at 0.1 µM.
Experiment [9] shares this target. Particulars: at 1 µM.
Experiment [10] concerns the target Serine/threonine-protein kinase PAK 6 (Homo sapiens) (UniProt Q9NQU5). The settings on record: at 0.1 µM.
The target is the same in experiment [11]. Particulars: at 1 µM.
Experiment [12] concerns Tyrosine-protein kinase ABL1 (Homo sapiens), P00519 [E255K]. The settings on record: at 0.1 µM.
Experiment [13] shares this test system. The settings on record: at 1 µM.
Experiment [14] has as its system Tyrosine-protein kinase ABL1 (Homo sapiens), P00519 [H396P]. The settings on record: at 0.1 µM.
Experiment [15] shares this test system. The settings on record: at 1 µM.
Experiment [16] has as its system Tyrosine-protein kinase ABL1 (Homo sapiens), P00519 [M351T]. The settings on record: at 0.1 µM.
Experiment [17] has the same test system. The settings on record: at 1 µM.
Experiment [18] deals with Tyrosine-protein kinase ABL1 (Homo sapiens), P00519 [Q252H]. The settings on record: at 0.1 µM.
For experiment [19] the test system is unchanged. Particulars: at 1 µM.
Experiment [20] has as its system Tyrosine-protein kinase ABL1 (Homo sapiens), P00519 [T315I]. Particulars: at 0.1 µM.

One may read the inhibition as the change of the read-out against control, counted positive when it falls.

Sequence of Serine/threonine-protein kinase PAK 1 (Homo sapiens) (Q13153 whole entry): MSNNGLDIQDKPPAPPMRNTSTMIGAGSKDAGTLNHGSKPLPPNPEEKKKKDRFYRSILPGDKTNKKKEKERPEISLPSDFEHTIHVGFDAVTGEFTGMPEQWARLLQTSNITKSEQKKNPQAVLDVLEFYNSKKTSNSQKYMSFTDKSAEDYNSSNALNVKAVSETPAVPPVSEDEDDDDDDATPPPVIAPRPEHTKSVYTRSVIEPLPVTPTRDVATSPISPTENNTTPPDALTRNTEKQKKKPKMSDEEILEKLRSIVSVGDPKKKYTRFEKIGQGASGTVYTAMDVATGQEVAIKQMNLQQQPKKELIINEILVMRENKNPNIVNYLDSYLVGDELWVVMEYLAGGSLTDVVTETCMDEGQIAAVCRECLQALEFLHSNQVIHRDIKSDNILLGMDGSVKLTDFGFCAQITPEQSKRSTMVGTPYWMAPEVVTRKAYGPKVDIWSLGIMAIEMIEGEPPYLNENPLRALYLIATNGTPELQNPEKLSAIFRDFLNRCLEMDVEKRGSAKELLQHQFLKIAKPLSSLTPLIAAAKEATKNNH
Sequence of Serine/threonine-protein kinase PAK 5 (Homo sapiens) (Q9P286 whole entry, looked up): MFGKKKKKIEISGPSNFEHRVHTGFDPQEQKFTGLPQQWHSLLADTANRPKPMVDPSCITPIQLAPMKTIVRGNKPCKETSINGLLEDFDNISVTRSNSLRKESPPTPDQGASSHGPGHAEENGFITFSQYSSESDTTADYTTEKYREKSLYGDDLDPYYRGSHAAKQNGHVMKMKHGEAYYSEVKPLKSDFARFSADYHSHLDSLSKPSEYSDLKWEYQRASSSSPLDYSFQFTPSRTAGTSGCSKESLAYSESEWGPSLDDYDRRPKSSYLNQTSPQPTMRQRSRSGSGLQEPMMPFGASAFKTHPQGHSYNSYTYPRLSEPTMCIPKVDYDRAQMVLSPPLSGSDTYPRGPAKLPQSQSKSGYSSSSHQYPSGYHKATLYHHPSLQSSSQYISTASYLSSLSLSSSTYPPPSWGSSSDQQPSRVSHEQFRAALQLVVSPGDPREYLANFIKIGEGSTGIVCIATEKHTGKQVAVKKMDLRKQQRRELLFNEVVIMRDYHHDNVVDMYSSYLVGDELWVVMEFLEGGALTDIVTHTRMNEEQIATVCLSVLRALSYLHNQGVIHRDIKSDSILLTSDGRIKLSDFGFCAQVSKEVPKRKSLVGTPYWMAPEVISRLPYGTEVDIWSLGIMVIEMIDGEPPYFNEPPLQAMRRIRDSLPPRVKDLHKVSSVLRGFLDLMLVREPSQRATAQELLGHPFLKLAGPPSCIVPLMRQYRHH
Sequence of Serine/threonine-protein kinase PAK 2 (Homo sapiens) (Q13177 whole entry): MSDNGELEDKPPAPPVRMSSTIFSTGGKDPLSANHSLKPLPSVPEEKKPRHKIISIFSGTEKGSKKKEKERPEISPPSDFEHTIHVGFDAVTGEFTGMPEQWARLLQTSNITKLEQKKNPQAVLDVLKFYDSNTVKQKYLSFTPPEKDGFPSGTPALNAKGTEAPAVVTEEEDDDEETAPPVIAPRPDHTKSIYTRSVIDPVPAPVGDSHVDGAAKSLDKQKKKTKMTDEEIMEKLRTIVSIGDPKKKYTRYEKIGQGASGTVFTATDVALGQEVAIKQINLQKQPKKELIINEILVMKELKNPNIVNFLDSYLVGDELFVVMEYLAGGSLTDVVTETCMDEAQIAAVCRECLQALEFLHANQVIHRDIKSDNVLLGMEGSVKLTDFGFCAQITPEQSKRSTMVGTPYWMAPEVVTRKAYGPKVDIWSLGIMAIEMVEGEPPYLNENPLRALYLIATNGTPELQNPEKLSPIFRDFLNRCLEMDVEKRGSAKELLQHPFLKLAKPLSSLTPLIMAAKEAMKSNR
Sequence of Serine/threonine-protein kinase 26 (Homo sapiens) (Q9P289 2-416 limits assumed): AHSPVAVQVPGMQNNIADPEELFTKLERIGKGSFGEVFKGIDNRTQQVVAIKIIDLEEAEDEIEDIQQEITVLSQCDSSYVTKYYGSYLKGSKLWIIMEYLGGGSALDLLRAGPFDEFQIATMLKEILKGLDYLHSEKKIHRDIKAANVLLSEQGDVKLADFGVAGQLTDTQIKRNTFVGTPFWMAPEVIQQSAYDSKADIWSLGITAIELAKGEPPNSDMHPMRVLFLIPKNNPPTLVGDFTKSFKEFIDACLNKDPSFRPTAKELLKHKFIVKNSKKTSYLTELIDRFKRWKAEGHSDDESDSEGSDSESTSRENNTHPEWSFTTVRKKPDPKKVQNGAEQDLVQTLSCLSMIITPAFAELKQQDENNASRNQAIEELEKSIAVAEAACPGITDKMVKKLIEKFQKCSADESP
Sequence of Serine/threonine-protein kinase PAK 6 (Homo sapiens) (Q9NQU5 whole entry, looked up): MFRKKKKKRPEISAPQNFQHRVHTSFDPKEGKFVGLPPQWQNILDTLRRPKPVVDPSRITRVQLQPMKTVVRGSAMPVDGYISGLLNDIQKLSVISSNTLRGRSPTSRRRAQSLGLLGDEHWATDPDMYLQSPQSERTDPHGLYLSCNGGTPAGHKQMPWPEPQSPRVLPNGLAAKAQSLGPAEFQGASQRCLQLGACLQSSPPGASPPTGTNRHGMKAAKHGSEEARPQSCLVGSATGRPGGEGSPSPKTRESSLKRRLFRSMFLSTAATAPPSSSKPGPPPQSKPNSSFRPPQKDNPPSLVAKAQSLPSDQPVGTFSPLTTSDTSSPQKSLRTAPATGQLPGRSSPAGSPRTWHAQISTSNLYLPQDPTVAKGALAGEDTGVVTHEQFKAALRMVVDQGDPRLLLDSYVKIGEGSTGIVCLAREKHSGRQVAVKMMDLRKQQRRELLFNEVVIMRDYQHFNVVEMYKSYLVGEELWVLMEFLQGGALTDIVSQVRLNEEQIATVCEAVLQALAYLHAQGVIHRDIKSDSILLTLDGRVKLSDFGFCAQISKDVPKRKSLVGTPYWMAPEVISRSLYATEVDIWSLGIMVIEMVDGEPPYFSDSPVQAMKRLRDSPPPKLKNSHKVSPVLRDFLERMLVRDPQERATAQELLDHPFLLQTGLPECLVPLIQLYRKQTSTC
Sequence of Serine/threonine-protein kinase PAK 3 (Homo sapiens) (O75914 whole entry, looked up): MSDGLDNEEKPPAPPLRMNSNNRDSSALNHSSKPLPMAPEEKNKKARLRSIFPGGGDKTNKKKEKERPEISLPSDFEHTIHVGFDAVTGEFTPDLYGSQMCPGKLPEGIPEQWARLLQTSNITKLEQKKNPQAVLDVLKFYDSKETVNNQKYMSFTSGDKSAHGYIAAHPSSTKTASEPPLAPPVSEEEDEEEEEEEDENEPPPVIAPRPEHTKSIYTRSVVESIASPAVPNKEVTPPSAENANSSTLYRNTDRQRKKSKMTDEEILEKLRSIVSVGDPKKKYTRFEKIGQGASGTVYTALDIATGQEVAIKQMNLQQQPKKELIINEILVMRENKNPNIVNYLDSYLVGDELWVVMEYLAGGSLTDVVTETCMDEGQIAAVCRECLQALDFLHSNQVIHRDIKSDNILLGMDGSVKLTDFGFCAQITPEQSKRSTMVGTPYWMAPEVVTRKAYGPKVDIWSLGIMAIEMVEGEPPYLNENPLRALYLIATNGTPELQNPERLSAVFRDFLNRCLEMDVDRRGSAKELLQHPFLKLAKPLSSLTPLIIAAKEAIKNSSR

On to `O=C1Nc2ccc(-c3cccnc3)cc2C1=Cc1cc(Br)c(O)c(Br)c1`, for which the inhibition in experiment [1] is 36%; in [2], 6.15%; in experiment [3], 6.31%; in experiment [4] it was 2.5%; in experiment [5] it was 2.17%; in [6] it was 4.09%. For the same molecule, the inhibition in [7] is 4.77%; in [8], 0.53%; in experiment [9], -0.35%; in [10], -0.06%; in experiment [11], 7.69%; in experiment [12], 3.78%. The inhibition was determined as 8.72% in experiment [13]; 3.44% in [14]; 7.14% in experiment [15]; 4.37% in experiment [16]; 6.55% in experiment [17]; 2.79% in experiment [18]. Moreover, the results for the inhibition in [19] and in [20] were 7.71% and 2.69%, respectively.
As to `Cc1ccc2c(-c3ccnc(Nc4ccc5c(c4)OCCO5)n3)c(-c3ccc(C(F)(F)F)cc3)nn2n1`, the inhibition is 0.53% in [1]; 0.57% in experiment [2]; 2.13% in experiment [3]; 0.68% in [4]; -0.11% in experiment [5]; 2% in [6]. The inhibition in [7] is 0.74%; in experiment [8], -9.67%; in [9] it was -4.92%; in experiment [10], 7.58%; in experiment [11] it was 10.7%; in experiment [12], 2.27%. Also, the inhibition amounted to 3.32% in experiment [13]; 2.14% in experiment [14]; 3.45% in experiment [15]; 0.52% in experiment [16]; 3.13% in [17]; 1.51% in [18]. In addition, the figures for the inhibition in experiment [19] and in experiment [20] were 4.16% and 0.69%, respectively.
Turning to `NS(=O)(=O)c1ccc(Nc2cc(-c3cccc(O)c3)n[nH]2)cc1`, the inhibition is -4.6% in [1]; 9.49% in experiment [2]; 7.81% in experiment [3]; 3.22% in experiment [4]; 2.59% in [5]; 6.66% in [6]. The inhibition in [7] was 6.8%; in [8], 3.04%; in [9], -6.9%; in experiment [10], -0.89%; in experiment [11], -5.13%; in experiment [12] it was 4.46%. Besides, the inhibition in experiment [13] came out at 7.4%; in [14], 5.03%; in experiment [15], 5.99%; in [16], 4.35%; in [17], 4.29%; in experiment [18], 5.44%. In addition, the inhibition is 5.74% in experiment [19] and 4.08% in experiment [20].
On to `COC(=O)c1cncc(/C=C/c2c(C)cc(O)cc2C)c1`, for which the inhibition in experiment [1] is -1.43%; in experiment [2], 4.61%; in experiment [3], 0.91%; in experiment [4] it was 2.48%; in experiment [5], 0.99%; in experiment [6], 4.48%. Besides, the inhibition in experiment [7] turned out to be 4.33%; in [8] it was 9.23%; in experiment [9], 2.77%; in [10] it was 1.5%; in experiment [11], 7.57%; in [12] it was 6.85%. Also, the inhibition in [13] came to 38%; in experiment [14], 13.3%; in experiment [15], 60%; in experiment [16], 15.9%; in [17] it was 66.3%; in experiment [18], 15.9%. In addition, the inhibition was found to be 64.1% in experiment [19] and 4.16% in [20].
`CC(C)c1ccc2c(c1)NC(=O)/C2=N/Nc1ccc(S(N)(=O)=O)cc1`: the inhibition is 0.01% in experiment [1]; -1.3% in experiment [2]; 3.93% in [3]; -1.91% in experiment [4]; -1.73% in [5]; -1.11% in experiment [6]. Moreover, the inhibition is 0.37% in [7]; -6.19% in experiment [8]; -0.94% in experiment [9]; -8.22% in [10]; -5.25% in experiment [11]; 1.09% in [12]. For the same molecule, the inhibition in [13] was determined as 12%; in experiment [14], 5.36%; in experiment [15] it was 33.7%; in experiment [16], 7.06%; in [17] it was 38%; in experiment [18] it was 4.4%. Further, the results for the inhibition in experiment [19] and in [20] were 26.6% and 1.24%, respectively.
Consider `NS(=O)(=O)c1ccc(N/N=C2\C(=O)Nc3ccc(Cl)cc32)cc1`, for which the inhibition in experiment [1] came out at 13.4%; in experiment [2], 3.14%; in experiment [3], 5.51%; in experiment [4], 0.72%; in experiment [5] it was 1.37%; in [6], 3.71%. The inhibition in experiment [7] is 5.15%; in experiment [8] it was 4.18%; in [9], 3.28%; in [10], -3.69%; in [11], 7.73%; in [12], -0.63%. Moreover, the inhibition in experiment [13] was found to be 5.98%; in [14] it was 3.92%; in experiment [15] it was 12.9%; in [16], 1.55%; in experiment [17] it was 12.6%; in [18], 2.4%. The inhibition in [19] is 9.91%; in experiment [20] it was 0.91%.
Turning to `CCS(=O)(=O)c1ccc(OC)c(Nc2ncc(-c3cccc(OC)c3)o2)c1`, the inhibition was -4.12% in experiment [1]; 2.01% in experiment [2]; 5.71% in [3]; 2.79% in experiment [4]; 1.98% in [5]; 3.24% in [6]. For the same molecule, the inhibition is 2.36% in experiment [7]; 6.72% in experiment [8]; -1.57% in [9]; -4.37% in experiment [10]; 2.64% in experiment [11]; 34% in experiment [12]. Besides, the inhibition in experiment [13] was found to be 81.1%; in experiment [14], 41.6%; in [15], 85.4%; in experiment [16], 43.2%; in experiment [17], 86.1%; in [18], 46.6%. Moreover, the figures for the inhibition in experiment [19] and in experiment [20] were 86.5% and 6.23%, respectively.
For `FC(F)(F)c1ccc(-c2nn3ncccc3c2-c2ccnc(Nc3ccc4c(c3)OCCO4)n2)cc1`, the inhibition was 7.92% in experiment [1]; 4.61% in [2]; 0.84% in experiment [3]; 1.32% in experiment [4]; 1.42% in experiment [5]; 3.69% in experiment [6]. The inhibition is 4.75% in experiment [7]; 6.24% in [8]; 11.3% in [9]; 9.3% in experiment [10]; 15.5% in [11]; -0.31% in [12]. Further, the inhibition in [13] was found to be 0.99%; in [14], 0.37%; in experiment [15] it was 8.02%; in experiment [16], 1.83%; in [17] it was 13.9%; in experiment [18] it was 2.75%. Further, the inhibition was 8.01% in [19] and 1.73% in experiment [20].
Consider `N#Cc1cccc(Nc2nccc(-c3cnn4ncccc34)n2)c1`, for which the inhibition in experiment [1] turned out to be 3.34%; in experiment [2], 8.03%; in experiment [3], 7.42%; in [4] it was 1.67%; in [5] it was 3.52%; in experiment [6], 3.6%. The inhibition is 5.22% in experiment [7]; 0.7% in [8]; 12.7% in experiment [9]; -4.74% in experiment [10]; -4.67% in experiment [11]; 7.52% in experiment [12]. The inhibition in [13] came out at 33%; in [14] it was 13.6%; in experiment [15], 51.8%; in [16], 16.2%; in [17], 60.8%; in experiment [18] it was 15.2%. The inhibition in experiment [19] worked out at 57%; in experiment [20], 8.12%.
For `COc1cccc(-n2nc(C)c3c(N/N=C(\C)c4ccncc4)ncnc32)c1`, the inhibition in [1] was 1.92%; in experiment [2], -1.07%; in experiment [3], 5.57%; in experiment [4] it was -1.35%; in experiment [5], -0.3%; in [6] it was 0.46%. Further, the inhibition is 2.49% in experiment [7]; -0.74% in experiment [8]; -1.22% in experiment [9]; -5.25% in experiment [11]; 1.05% in [12]; 1.53% in experiment [13]. In addition, the inhibition in experiment [14] was 0.51%; in experiment [15] it was 4.07%; in experiment [16], -0.39%; in experiment [17] it was 4.06%; in experiment [18], 0.65%; in experiment [19], 3.19%. Besides, the inhibition in [20] is -2.26%.
As for `COc1cc2ncnc(Nc3ccc4c(cnn4Cc4ccccc4)c3)c2cc1OC`, the inhibition is -2.02% in experiment [1]; 4.26% in experiment [2]; 6.92% in experiment [3]; 1.54% in [4]; 2.6% in experiment [5]; 2.02% in experiment [6]. Also, the inhibition in [7] is 3.19%; in [8] it was 1.77%; in [9], 2.16%; in experiment [11], -6%; in experiment [12] it was 2.21%; in experiment [13] it was 2.28%. Moreover, the inhibition amounted to 2.93% in [14]; 6.16% in experiment [15]; 0.94% in experiment [16]; 3.26% in [17]; 2.63% in experiment [18]; 7.1% in experiment [19]. Besides, in experiment [20], the inhibition stood at 2.91%.
Turning to `c1ccc(Nc2ncc(-c3ccccc3)o2)cc1`, the inhibition in experiment [1] came to 0.04%; in experiment [2], 6.49%; in experiment [3], 10.6%; in experiment [4], 0.76%; in experiment [5], 2.87%; in experiment [6], 5.16%. Further, the inhibition in experiment [7] was 4.34%; in experiment [8], 2.74%; in experiment [9] it was 2.9%; in experiment [11] it was -5.22%; in [12], 2.44%; in experiment [13], 8.33%. The inhibition in experiment [14] stood at 6.74%; in [15], 20.6%; in experiment [16], 1.76%; in experiment [17] it was 17.6%; in experiment [18], 5.59%; in experiment [19] it was 13.7%. Further, the inhibition in experiment [20] was -0.57%.
